# Data from PubChem BioAssay AID777 (Sanford-Burnham Center for Chemical Genomics, 2007).
# The whole screen tested about 96,000 compounds, of which about 19,000 (20%) were called active. A selection follows. A number with no mark means an inactive call.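 How the source made its calls: active means blocking of liver enzyme CYP2C9 beyond about 50% at 5 µM (limit read from the data); inactive means the rest.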
# Molecular target: Cytochrome P450 2C9 (Homo sapiens) (UniProt P11712)
# Assay: blockers of cytochrome P450 2C9 activity – biochemical, luminescence, ADME assay, primary screen (AID 777)
# Conditions: CYP2C9 Supersomes, luciferin-H conversion, at 5 µM, active compounds read high
# Chain of Cytochrome P450 2C9 (Homo sapiens) (P11712 whole entry, looked up): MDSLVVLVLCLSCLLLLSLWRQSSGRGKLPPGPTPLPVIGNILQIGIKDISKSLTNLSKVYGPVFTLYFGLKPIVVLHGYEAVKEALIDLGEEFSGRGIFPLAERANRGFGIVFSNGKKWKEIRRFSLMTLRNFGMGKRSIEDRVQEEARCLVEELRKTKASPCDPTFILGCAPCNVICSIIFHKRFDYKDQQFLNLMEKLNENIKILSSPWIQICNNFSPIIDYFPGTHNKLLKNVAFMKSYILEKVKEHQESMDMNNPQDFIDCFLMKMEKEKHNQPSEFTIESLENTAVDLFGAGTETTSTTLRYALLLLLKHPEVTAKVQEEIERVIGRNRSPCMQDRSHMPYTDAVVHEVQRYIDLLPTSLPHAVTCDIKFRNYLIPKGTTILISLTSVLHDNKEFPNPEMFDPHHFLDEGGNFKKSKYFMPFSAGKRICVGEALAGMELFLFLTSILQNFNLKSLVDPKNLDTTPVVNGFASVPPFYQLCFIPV
row,SMILES,inhibition
1,Cc1cc(S(=O)(=O)NC2CCCCC2)ccc1OCC(=O)NCc1cccnc1,81.1% (active)
2,COc1ccc(C(=O)CN2C(=O)NC(C)(c3ccc(C)cc3)C2=O)cc1OC (centres undefined),17.2%
3,COc1ccc(-c2cc(C(=O)NC(C(=O)O)C(C)C)c(C)o2)cc1OC (centres undefined),21%
4,Cn1nc([N+](=O)[O-])nc1Sc1ccc(C(C)(C)C)cc1,12.1%
5,O=C(COc1ccc2oc3c(c2c1)CCCC3)Nc1ccccn1,2.1%
6,c1ccc2c(CNn3cnnc3)cccc2c1,-2.3%
7,CNC(=O)/C(=C\C=C\c1ccccc1)NC(=O)c1ccc([N+](=O)[O-])cc1,22.2%
8,Clc1ccc(C2CC(c3cccs3)n3ncnc3N2)cc1Cl (centres undefined),53.2% (active)
9,C#CC(C)(C)NC(=O)CSc1nc2c(c(=O)n(C)c(=O)n2C)n1CCCC,23.7%
10,O=C(Nc1ccccc1Cl)O/N=C(/c1ccccc1)c1ccccn1,22.2%
11,Cc1cc(N2CCCC2)n2nc(C)c(-c3ccccc3)c2n1,-22.5%
12,O=C(CN1CCN(c2nc(-c3ccccc3)cs2)CC1)NCc1ccc2c(c1)OCO2,91.4% (active)
13,CCOC(=O)c1sc(N(Cc2ccccc2)C(=O)CN2C(=O)CN(C)C2=O)nc1C,57.9% (active)
14,CC(C)(C)c1cc2cccnc2n1Cc1cccc(F)c1,6.5%
15,COc1ccc2[nH]c3ccc(OC)cc3c2c1,26.8%
16,N#Cc1c(NC(=O)CCCN2C(=O)c3ccccc3C2=O)oc(-c2ccccc2)c1-c1ccccc1,50.3% (active)
17,O=C(CNC(=O)c1ccc(Cl)cc1Cl)NCC(=O)Nc1ccccc1N1CCOCC1,57.6% (active)
18,CCS(=O)(=O)N1CCCC(C(=O)NCc2ccc(C)cc2)C1 (centres undefined),6.9%
19,Cc1cccc2nc(CNc3ccc(F)cc3)cn12,38.8%
20,COn1c(=O)c(=O)n(OC)c2ccccc21,3.2%
21,CC(NC(=O)COc1ccccc1)C(=O)NC1=NCCS1 (centres undefined),6%
22,CCn1c(CSc2nncn2-c2ccc(OC)cc2)nc2cc(S(=O)(=O)N(C)C)ccc21,50.1% (active)

row,SMILES,inhibition
1,COc1cccc(C(=O)Nc2ccc(NC(=O)c3ccco3)cn2)c1,23.4%
2,CC(C)CNC(=O)CC(c1ccccc1)c1c(O)ccc2ccccc12 (centres undefined),71.2% (active)
3,CCOC(=O)C1(C(F)(F)F)N=C(N(C)C)OC(N(C)C)=N1,5.6%
4,CCC1(C)Cc2c(sc3nnn(CC(=O)Nc4ccc(Cl)cc4)c(=O)c23)CO1 (centres undefined),49.3%
5,CCOC(=O)c1c(NC(=S)NC(=O)c2ccco2)sc2c1CCCC2,0.4%
6,CCc1ccc(/C=N/NC(=O)c2ccc(OC3CCCC3)cc2)s1,-41.1%
7,COc1cc(-n2c(C)nc3cc(C(=O)NCc4ccco4)ccc32)cc(OC)c1OC,8.4%
8,COc1cc(C2C(C(=O)c3ccc(C)o3)=C(O)C(=O)N2CCc2ccccc2)ccc1O (centres undefined),5.2%
9,COc1ccc(S(=O)(=O)N2CCCC(C(=O)Nc3ccc(NC(=O)c4ccccn4)cc3)C2)cc1 (centres undefined),-18.5%
10,Nc1nc(SCc2ccccc2Cl)n[nH]1,-6.7%
11,COC(=O)c1sccc1N/N=C(\C)c1ccc(F)c(Cl)c1,9.3%
12,COc1ccc(-c2nnc(SC(=O)N3c4ccccc4Sc4ccccc43)o2)cc1,83.1% (active)
13,CCOc1cc(NC(=O)c2ccco2)c(OCC)cc1NC(=O)COc1ccccc1,11.6%
14,CCCCOc1ccc(NC(=O)CSCC(=O)OCC)cc1,0.4%
15,CCC(=O)Nc1cccc(NC(=O)c2cccnc2)c1,6.5%
16,CCOC(=O)C1CCCN(C(=O)c2cncc(Br)c2)C1 (centres undefined),33.3%
17,O=C(CS(=O)(=O)c1cn(Cc2ccc(Cl)cc2)c2ccccc12)N1CCOCC1,41%
18,CSc1ccc(NC(=O)N2CC(C)OC(C)C2)cc1 (centres undefined),2.1%
19,CC(C)(O)C#Cc1ccc(C(=O)N2CCC(C(N)=O)(N3CCCCC3)CC2)cc1,27.6%
20,COc1cc(/C=C(/NC(=O)c2ccccc2)C(=O)Nc2cccc(O)c2)c([N+](=O)[O-])cc1OC,16.6%
21,Cc1cccc(C)c1NC1=NC(=S)N(c2ccc(N(C)C)cc2)C1(C)C,-27.7%
22,CCCCOC(=O)Cn1c(=N)n(CCN(CC)CC)c2ccccc21,-37.7%

row,SMILES,inhibition
1,COc1ccc(S(=O)(=O)N2CCC(C(=O)N3CCc4ccccc4C3)CC2)cc1OC,46.2%
2,CN(C(=O)C1CCOC1)c1nnc(-c2cccnc2)s1 (centres undefined),0.8%
3,O=C(Nc1c(C(=O)N2CCCCC2)cnn1-c1ccccc1)c1ccco1,-0.7%
4,CCOC(=O)c1ccc(NC(=O)CS(=O)(=O)c2cn(CC)c3ccccc23)cc1,20.9%
5,COc1ccccc1CCNC(=O)c1cnccn1,-35.8%
6,CCOC(=O)c1ccc(N2C(=O)CC(N3CC(C)OC(C)C3)C2=O)cc1 (centres undefined),5.1%
7,CCOC(=O)C1CN(S(=O)(=O)c2ccc(F)cc2)C1,8.2%
8,CCOc1ccc(-c2nnc(-c3ccco3)o2)cc1,31.6%
9,CC(=O)c1c(C)n([O-])c2ccccc2[n+]1=O,-1.1%
10,O=S(=O)(c1ccc(OCC(O)CN2CCN(c3ccccc3Cl)CC2)cc1)N1CCOCC1 (centres undefined),28.3%
11,CC(C)(C)C(=O)c1cnc(Nc2ccccc2)s1,33.1%
12,CCCc1nc2ccccc2c(C(=O)OCc2nnc(-c3cc(OC)c(OC)c(OC)c3)o2)c1CC,67.5% (active)
13,Cc1ccc2[nH]c(=O)c(CN(CCCN(C)C)C(=O)Nc3cccc(Cl)c3)cc2c1,1.4%
14,O=C(Nc1ccc(Cl)cc1)c1cc2nc(C3CC3)cc(C(F)(F)F)n2n1,-1.8%
15,CC(=O)c1sc(NC(=O)c2ccc(C)cc2)nc1C,6.9%
16,Cc1ccc(NC(=O)CN2CCC3(O)CCCCC3C2c2ccc3c(c2)OCO3)c(C)c1 (centres undefined),90.4% (active)
17,CC1Cc2ccccc2N1CC(=O)Nc1ccc2c(c1)OC(F)(F)O2 (centres undefined),71.6% (active)
18,CN(C)C(CNC(=O)CCCOc1ccccc1)c1ccco1 (centres undefined),51.7% (active)
19,O=S(=O)(c1cccc(-c2nnc(SC(F)F)n2-c2ccccc2)c1)N1CCCCC1,21.2%
20,CCOC(=O)C1CCc2nc3ccccc3c(=O)n21 (centres undefined),3.3%
